The whole screen tested about 3,300 compounds, of which fewer than 10 were called active.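 Rule for the calls: active = growth inhibition above 90% in viable cell count at a single dose; inactive = growth inhibition below 90%.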 These entries were drawn from the full list.
Assay: HT29 colon tumor cell growth inhibition, primary screen, imaging, high content imaging, 24 h, CellTiter-Glo (AID 770);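 for condensed nuclei: share of cells whose nuclear area falls below control median minus 1.5 SD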
Conditions: HT29 cell number by imaging, at 10 µM, stronger effect = higher value; for condensed nuclei: measured here: percent cells with condensed nuclei
[1] = measured here: ATP CellTiter-Glo viability

| Compound | growth inhibition | growth inhibition [1] | condensed nuclei |
| --- | --- | --- | --- |
| CC(C)CC(C(=O)O)C(C)CC(=O)Nc1ccn(-c2ccccc2)n1 (stereo not given) | 23.8% (inactive) | -0.54% | 6.12% |
| Cc1cc(C)n(Cc2cc(C)c(Cn3nc(C)cc3C)cc2C)n1 | -26.1% (inactive) | -2.81% | 2.58% |
| O=C(c1ccco1)N1CCN(CCOCCOc2cccc3ccccc23)CC1 | -0.64% (inactive) | -9.08% | 4.04% |
| COc1ccc(C=NCCC2(O)CC(C)N(C)CC2C)cc1 (stereo not given) | 22.1% (inactive) | -0.31% | 3.27% |
| CCCCN(C(=O)CCC(=O)O)C1CC(=O)N(c2ccc(OCCC)cc2)C1=O (stereo not given) | 20.1% (inactive) | 7.14% | 1.69% |
| CC1(C)NC(=O)N(CC(O)COc2cc3ccccc3cc2C(=O)N2CCCCC2)C1=O (stereo not given) | 23.3% (inactive) | -6.38% | 4.21% |
| Cc1ccc2[nH]c3c(N4CCCCCC4)ncnc3c2c1 | 74.2% (inactive) | 38.6% | 5.98% |
| N#Cc1c(NCCN)nc(NCc2ccccc2)c2c1CCN(Cc1ccccc1)C2 | 48.7% (inactive) | 41.2% | 7.1% |
| CCc1nc2sc3c(c2c(=O)o1)CCCC3 | -25.2% (inactive) | -2.13% | 2.35% |
| O=C(O)c1c[nH]c2ccc(S(=O)(=O)N3CCOCC3)cc12 | -36.6% (inactive) | -2.36% | 1.85% |
| CCOC(=O)C(NC=O)(NC(C)(C)C)C(=O)OCC | -28.5% (inactive) | -6.54% | 2.61% |
| CC1(C)CC(=O)C2=C(C1)N(Cc1ccco1)C(=O)C2(NC(=O)c1cccnc1)C(F)(F)F (stereo not given) | 18.6% (inactive) | -14.4% | 1.91% |
| Cc1ccc(N2C(=O)CC3(CC4C=CC3C4)C2=O)cc1 (stereo not given) | -2.66% (inactive) | 9.8% | 2.87% |
| Cc1cc(Cn2ccnc2)c(C)cc1Cn1ccnc1 | 13.6% (inactive) | 11.6% | 3.14% |
| c1ccc(N2CCN(c3nc(-c4ccccn4)nc4ccccc34)CC2)cc1 | 4.92% (inactive) | -10.8% | 11.6% |
| Cn1c(=O)c2c3c(sc2n2c(SCC(N)=O)nnc12)CC(C(C)(C)C)CC3 (stereo not given) | -4.56% (inactive) | -15.8% | 3.87% |
| COc1ccccc1NC(=O)c1c(C)cc(=O)oc1C | 2.52% (inactive) | -2.65% | 1.89% |
| Cn1c(SCC(=O)N2CCOCC2)nnc1-c1ccc(Cl)cc1Cl | 30.4% (inactive) | -11.5% | 2.99% |
| COc1ccc(C2CC(=O)C(C=NCCN3CCOCC3)=C(O)C2)cc1 (stereo not given) | 30% (inactive) | -14.6% | 0.91% |
| CCN(CC)CCNc1nc2c(c(=O)[nH]c(=O)n2C)n1CCOc1ccccc1 | -28.8% (inactive) | -0.48% | 2.26% |
| CC1(C)Cc2c(sc3c4nnnn4c4nnnn4c23)CO1 | 6.59% (inactive) | -3.55% | 2.72% |
| Cc1cc(OCC(=O)Nc2ccc3oc(-c4ccncc4)nc3c2)ccc1Cl | -2.56% (inactive) | -0.21% | 2.42% |
| CCOc1ccc2c(C)nc(NC3=NC(C)(C)C=C(C)N3)nc2c1 | 18.5% (inactive) | 16.6% | 3.47% |
| CCCOc1ccc(Cc2nn[nH]n2)cc1 | 36.3% (inactive) | 4.03% | 4.59% |
| CC1(C)CC(=O)C=C(NCCO)C1 | 25.6% (inactive) | 9.68% | 3.37% |

From PubChem BioAssay AID770 (SRMLSC, 2007)
